Screening data (PubChem BioAssay)
SKKanGAS inh – S. pyogenes SKKanGAS growth inhibitors in kanamycin, primary screen, streptokinase expression inhibitor project, SKKanGAS strain, BacTiter-Glo luminescence; 6 h; inhibition, % at 7.5 µM; 300,000 compounds, 1.3% hits; AID 1662, 2009;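 active = mean replicate score, as percent of positive control median, at least 50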;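 note: strain carries kanamycin resistance gene driven by streptokinase promoter and grows in 40 µg/ml kanamycin; loss of luminescence reflects streptokinase promoter inhibition or plain growth inhibition; 0% = median of DMSO wells and 100% = positive control at its reference dose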
tim10-1 inh – growth inhibitors of tim10-1 mutant yeast, primary screen, luminescence, uHTS | S. cerevisiae tim10-1 ts strain growth, BacTiter-Glo, 24 h | inhibition, % at 20 µM | 330,000 compounds, 2.2% hits | AID 463190, 2010;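 active = inhibition of at least 40%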;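 note: mutant grown at 25 °C; 0% = DMSO wells with yeast and 100% = wells holding no yeast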
NALP1 inh – NALP1 inflammasome inhibitors in reconstituted yeast, colorimetric, S. cerevisiae, triplicate retest; S. cerevisiae NALP1/ASC/caspase-1 growth, X-gal OD620, 72 h; AID 2071, 2009; 280,000 compounds, 0.61% hits; inhibition, % at 10 µM; in the data active = inhibition mostly above about 24%, no sharp cut-off; inactive = mostly below about 32%
tim23-1 inh – growth inhibitors of tim23-1 mutant yeast, primary screen, luminescence, uHTS | AID 463212, 2010 | S. cerevisiae tim23-1 growth, BacTiter-Glo luminescence, 24 h | 330,000 compounds, 1.3% hits | inhibition, % at 20 µM;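 active = growth inhibition of the mutant yeast at or above 50%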;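 note: temperature-sensitive mutant grown at 25 °C; plate controls were DMSO-treated mutant yeast for no effect and medium wells lacking yeast for full effect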
TIM10 inh – growth inhibitors of isogenic TIM10 control yeast, primary screen, counter-screen for tim10-1 yeast inhibitor project, luminescence, uHTS | inhibition, % at 10 µM | AID 463195, 2010 | S. cerevisiae TIM10 strain growth, BacTiter-Glo luminescence, 24 h | 330,000 compounds, 1.4% hits;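 active = inhibition of 40% or more at the single tested concentration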;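 note: wild-type TIM10 isogenic control strain grown at permissive 25 °C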
NLRP3 yeast inh – NALP3 inflammasome inhibitors in reconstituted yeast, primary screen, luminescence, uHTS | Yeast reconstituted NLRP3/ASC/caspase-1, beta-gal luminescence, 24 h | inhibition, % at 10 µM | 330,000 compounds, 0.39% hits | AID 2825, 2010;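 active = inhibition of 50% or more; inactive = inhibition below 50%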;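 note: plate controls were induced DMSO wells for no effect and uninduced yeast grown without galactose for full effect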
tim10-1 confirm – growth inhibitors of tim10-1 mutant yeast, confirmation, single concentration, luminescence, S. cerevisiae; shares compounds with tim10-1 inh; S. cerevisiae tim10-1 ts strain growth, BacTiter-Glo, 24 h; inhibition, % at 20 µM; 7,400 compounds, 56% hits; AID 463213, 2010;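 active = inhibition of yeast growth at or above a set limit in either of two repeat tests at 20 µM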;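 note: tim10-1 mutant grown at permissive 25 °C to find synthetic lethal compounds; 0% = DMSO yeast wells and 100% = medium wells without yeast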
* = called active by the depositor; ! = not active in a repeat. Most compounds without a hit are left out; they make up all but 4.9% or so of the library.

COc1cc2c3c(c1)/C(=C1/SC(NC(C)=O)=NC1=O)C(=O)N3C(C)(C)C=C2C was read as SKKanGAS inh 13, tim10-1 inh 62*, NALP1 inh 8, tim23-1 inh 45, TIM10 inh 30, NLRP3 yeast inh 10 and tim10-1 confirm 56*.
Screening CCCc1cc(=O)oc2cc(C)cc(OCC(=O)NCCCN3CCCC3=O)c12 returned SKKanGAS inh 1, tim10-1 inh 16, NALP1 inh 14, tim23-1 inh 4, TIM10 inh -5 and NLRP3 yeast inh -12.
For CS(=O)(=O)Nc1cccc(C2=NN(C(=O)c3cccc([N+](=O)[O-])c3)C(c3cccs3)C2)c1 (configuration not stated) the results were SKKanGAS inh 12, tim10-1 inh 12, NALP1 inh 5, tim23-1 inh 15, TIM10 inh -4 and NLRP3 yeast inh 16.
Screening CC(C)OC(=O)CSc1nnc(-c2cnccn2)n1-c1ccc(Cl)cc1 returned SKKanGAS inh -4, tim10-1 inh 41*, NALP1 inh 15, tim23-1 inh 25, TIM10 inh 11, NLRP3 yeast inh -3 and tim10-1 confirm 21.
For CC(C)(O)C#Cc1ccc(C(=O)N2CCN(c3ccc([N+](=O)[O-])cc3)CC2)cc1 the results were SKKanGAS inh 8, tim10-1 inh 46*, NALP1 inh 0, tim23-1 inh 4, TIM10 inh 27, NLRP3 yeast inh 5 and tim10-1 confirm 38*.
`COc1ccc(N2C(=O)CC(Sc3n[nH]c(-c4cccc(C)c4)n3)C2=O)cc1` (configuration not stated) gave SKKanGAS inh -5, tim10-1 inh 36, NALP1 inh 30, tim23-1 inh 15, TIM10 inh 21 and NLRP3 yeast inh 15.
For CCc1nc2sc3c(c2c(=S)[nH]1)CC(C)(C)OC3 the results were SKKanGAS inh -11, tim10-1 inh 16, NALP1 inh 4, tim23-1 inh 6, TIM10 inh 16 and NLRP3 yeast inh 19.
For COc1cc(NC(=S)Nc2cccc(Cl)c2Cl)c(OC)cc1Cl the results were SKKanGAS inh -5, tim10-1 inh 42*, NALP1 inh -16, tim23-1 inh 37, TIM10 inh 35, NLRP3 yeast inh 18 and tim10-1 confirm 25.
For COC(=O)c1[nH]c2ccc(Br)cc2c1NC(=O)CN1CCCc2ccccc21 the results were SKKanGAS inh 29, tim10-1 inh 46*, NALP1 inh 13, tim23-1 inh 35, TIM10 inh 23, NLRP3 yeast inh 14 and tim10-1 confirm 34*.
Screening C[C@H](NC(=O)c1nc[nH]c1C(=O)NC1CCNCC1)C(=O)OCc1ccccc1 returned tim10-1 inh 8, tim23-1 inh 14, TIM10 inh 0 and NLRP3 yeast inh 11.
O=C(Nc1ccccc1N1CCCCC1)c1ccc([N+](=O)[O-])o1 was read as tim10-1 inh 51*, tim23-1 inh 29, TIM10 inh 34, NLRP3 yeast inh 27 and tim10-1 confirm 51*.
Screening Cc1ccc(S(=O)(=O)Nc2cccc3ncccc23)cc1 returned SKKanGAS inh 0, tim10-1 inh -8, tim23-1 inh -2, TIM10 inh -15 and NLRP3 yeast inh 22.
`O=C(Nc1cccc(F)c1)C1CCCN(S(=O)(=O)c2cccc3cccnc23)C1` (configuration not stated) gave SKKanGAS inh -12, tim10-1 inh 19, NALP1 inh 0, tim23-1 inh 6, TIM10 inh 8 and NLRP3 yeast inh 16.
For COc1cc2c(C#N)c(N3CCCC3)nc(N)c2c(N)n1 the results were SKKanGAS inh 13, tim10-1 inh 43*!, tim23-1 inh 48, TIM10 inh 27, NLRP3 yeast inh 2 and tim10-1 confirm 22.
COc1cc2cc(/C=C/C(=O)c3ccco3)c(Cl)nc2cc1OC was read as SKKanGAS inh 3, tim10-1 inh 36, NALP1 inh 6, tim23-1 inh 49, TIM10 inh 36 and NLRP3 yeast inh 4.
Screening COc1ccc(C(=O)COC(=O)C2COc3ccccc3O2)cc1F (configuration not stated) returned tim10-1 inh 20, tim23-1 inh 27, TIM10 inh 14 and NLRP3 yeast inh 12.
For O=C1Nc2cc(C(=O)N3CCN(c4ccccn4)CC3)ccc2S/C1=C\c1ccccc1 the results were SKKanGAS inh 53*, tim10-1 inh 42*, NALP1 inh 1, tim23-1 inh 42, TIM10 inh 30, NLRP3 yeast inh 22 and tim10-1 confirm -8.
